# Rows were chosen to be rich in hits. Some 2.1% of all compounds tested hit in one or more screens of this group.
# Ba/F3 V617F tox: loss of viability in JAK2V617F-driven Ba/F3 cells | Ba/F3 EpoR-JAK2V617F viability, ATP luminescence | inhibition, % at 5.6 µM | 1.1% of 220,000 active | AID 1446;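 active = inhibition above the campaign mean plus 3 SD over all tested compounds, cut at about 24% in these data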;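 note: cytokine-independent growth of Ba/F3 cells driven by EpoR plus mutant JAK2; 0% = DMSO-treated cells and 100% = JAK inhibitor I control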
# IEC-6 tox: IEC-6 cytotoxicity, counter-screen for KLF5 inhibitors | luminescence viability | inhibition, % at 5 µM | 0.78% of 290,000 active;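 note: 0% = plate median of test compound wells and 100% = cytotoxic reference compound wells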
# APP transl inh: APP translation inhibition; inhibition, % at 2 µM; AID 1285; 0.82% of 190,000 active; SH-SY5Y APP 5'UTR-luciferase reporter, luminescence;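 active = inhibition above a set limit, derived from the sample mean plus 3 SD, cut at about 45% in these data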
# BaF3 tox: parental Ba/F3 viability inhibition as JAK2V617F counter-screen | CellTiter-Glo ATP luminescence | inhibition, % at 5.6 µM | 1.1% of 220,000 active | AID 1486;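 active = inhibition above a per-campaign cutoff, the mean inhibition of all tested compounds plus 3 SD, cut at about 27% in these data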;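 note: 0% = DMSO wells and 100% = JAK Inhibitor I control wells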
# aSyn UTR inh: MLPCN primary screen, SNCA 5' untranslated region; alpha-synuclein 5'UTR reporter, inhibitor activity; inhibition, % (tested at 7.5 µM); 0.82% of 300,000 active; AID 1813; in the data active = inhibition above about 60%;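 note: H4 neuroglioblastoma cells stably carrying SNCA 5'UTR luciferase fusion; 0% = DMSO wells and 100% = positive control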
# KLF5 inh: kruppel-like factor 5 inhibition; AID 1700; inhibition, % at 5 µM; DLD-1 KLF5 promoter-luciferase reporter, luminescence; 0.23% of 290,000 active;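 active = inhibition above a per-plate limit of that plate's mean compound inhibition plus 3 SD, cut at about 60% in these data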;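 note: 0% = DMSO wells and 100% = LY294002 at 200 µM; higher means less KLF5 promoter-driven luciferase light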
# IEC-6 tox confirm: confirmation of cytotoxic compounds in rat IEC-6 intestinal epithelial cells | IEC-6 rat intestinal epithelial viability, luminescence | 63% of 1,900 active | shares compounds with IEC-6 tox | inhibition, % at 5 µM;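 note: 0% = vehicle and 100% = reference cytotoxic drug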
# The depositor's hits bear a star; ? = inconclusive; . = no result shown. Cut-off read from the data, not from the text of the source, unless noted: active = inhibition above about 22%; inactive = the rest.
SMILES,Ba/F3 V617F tox,IEC-6 tox,APP transl inh,BaF3 tox,aSyn UTR inh,KLF5 inh,IEC-6 tox confirm
COc1ccccc1CNC(=O)OCc1nccnc1C(=O)Nc1ccc(Br)cn1,.,3,.,.,5,-15,.
Cn1cc([N+](=O)[O-])c(C(=O)Nc2ccc(C3CCCCC3)cc2)n1,0,25*,-27,2,45,-149,30*
Nc1ccn([C@@H]2CS[C@H](CO)O2)c(=O)n1,-2,-2,.,-5,31,-32,.
CCOC(=O)c1[nH]c(C)c(/C(O)=C2\C(=O)C(=O)N(CCN3CCOCC3)C2c2cccs2)c1C (configuration not stated),-1,26*,23,0,3,-10,6
CCSc1ncc(Cl)c(C(=O)Nc2ccc(S(N)(=O)=O)cc2)n1,.,2,.,.,5,-12,.
COc1cccc(NC(=O)CCC(=O)Nc2cc(OC)c(NC(=O)c3cccs3)cc2OC)c1,.,-3,.,.,-4,-20,.
CC1CC(C)CN(CCCNC(=O)c2ccc3nc(N4CCCCC4)sc3c2)C1 (configuration not stated),.,27*,.,.,-273,-114,2
Cc1ccc(-c2nc(CCNC(=O)c3ccco3)cs2)cc1,.,.,.,.,3,.,.
Nc1nc(Cl)nc2c1ncn2[C@@H]1O[C@H](CO)[C@@H](O)[C@H]1O,0,44*,-1,3,13,31,-6
COc1cc2c(cc1OC)CN(C(=O)c1cc(S(=O)(=O)N3CCOCC3)ccc1C)CC2,.,.,.,.,5,.,.
Cc1nc2sccn2c(=O)c1S(=O)(=O)N1CCN(c2cccc(Cl)c2)CC1,.,4,.,.,3,0,.
Cc1ccc(NC(=O)C[n+]2cc(-c3ccccc3)n3c2CCC3)cc1,-1,-4,.,-2,25,0,.
Cc1ccc(C)c(N2CCN(C(=O)c3ccc(CS(=O)(=O)c4ccccc4C)o3)CC2)c1,1,4,-11,8,20,5,.
O=S(=O)(c1ccc(Cl)c(NC(=S)Nc2cccc(O)c2)c1)N1CCOCC1,0,-2,6,3,-5,-33,.
NNC(=O)c1cc(-c2cccs2)nc2ccccc12,4,32*,.,4,-2,26,3
COc1ccc(C2=NOC(C(=O)NCc3cccs3)C2)cc1 (configuration not stated),0,22,2,3,-46,11,.
CC(C)(C)c1nnc(N/N=C/c2ccccc2)n(N)c1=O,-2,-14,-8,6,-34,0,.
COC(=O)[C@@H]1Cc2c([nH]c3ccccc23)C(C)(C)N1C(=O)CCl,.,95*,.,.,?,-35,36*
COC(=O)Cn1cc(C(=O)OC)c2ccccc21,8,-2,6,12,14,-21,.
CCOC(=O)c1cnn(-c2ccccc2)c1NC(=O)CSc1nnc(-c2cccs2)n1CC,-1,24*,4,4,2,-18,-8
c1ccc(-c2cccc(-c3ccccn3)n2)nc1,94*,81*,86*,85*,77*,53,83*
CCc1nc(SCC(=O)Nc2ccc(F)cc2)c2c(=O)n(C)c(=O)n(C)c2n1,.,-4,.,.,14,-27,.
O=C(/C=C/c1ccccc1)Nc1ccc(Br)cn1,9,26*,63*,5,-125,-66,56*
N#CC1(NC(=O)CN2CCN(S(=O)(=O)c3ccccc3F)CC2)CCCC1,-1,-4,.,3,10,21,.
Brc1ccc(CSc2nnc(-c3ccccn3)n2Cc2ccco2)cc1,1,28*,4,10,9,5,22
SMILES,Ba/F3 V617F tox,IEC-6 tox,APP transl inh,BaF3 tox,aSyn UTR inh,KLF5 inh,IEC-6 tox confirm
CC(C)C(=O)NC(c1cccc([N+](=O)[O-])c1)c1ccc2cccnc2c1O (configuration not stated),.,25*,.,.,91*,79*,67*
Cc1sc(NC(=S)NC(=O)CCc2ccccc2)c(C(N)=O)c1C,75*,27*,95*,75*,.,25,71*
Cc1cccc(C(=O)NNC(=O)C23CC4CC(CC(C4)C2)C3)c1O,.,37*,.,.,-15,-21,5
C=CC(=O)NC(NC(=O)C=C)c1ccccc1F,-1,0,.,-3,-29,34,.
O=C(c1cccc(N2CCCC2=O)c1)N1CCN(c2cccc(Cl)c2)CC1,.,44*,.,.,12,13,17
COc1ccc(OCC(=O)Nc2ccccc2N2CCCCC2)cc1,.,70*,.,.,21,56,42*
COc1ccc(-n2c(C)cc(/C=N/Nc3nnc(C)n3N)c2C)cc1,16,100*,-4,5,24,11,-4
O=C(Nc1ccccc1Cl)NC1(C(=O)NCC2CCCO2)CCCCC1 (configuration not stated),.,6,.,.,12,21,.
O=C(N/N=C/c1ccccn1)c1ccc(Cl)c(Cl)c1,.,22*,.,.,-20,-4,11
CCN1C(=O)[C@@H]2[C@H](C1=O)[C@@H]1C(=O)Nc3ccccc3C(=O)N1[C@@H]2c1ccc(OC)cc1,.,.,.,.,11,.,.
Nc1c(NC=O)c(=O)n(Cc2ccccc2)c(=O)n1Cc1ccccc1,.,.,.,.,0,.,.
CCn1c(SCC#N)nc2ccccc2c1=O,0,6,.,-2,8,-12,.
CCC(=O)N(C1=C(NC(C)C)C(=O)c2ccccc2C1=O)C(C)C,3,-2,-7,4,-27,-20,.
Cc1ccc(Nc2nc(=O)c3cccnc3s2)cc1,0,37*,-68,7,-228,-39,39*
O=[N+]([O-])c1cc(Cl)c2cccnc2c1O,0,-4,8,6,1,2,.
O=C(CSc1cccc[n+]1[O-])c1ccccc1Br,7,85*,-8,7,-11,4,7
Cc1ccc(Cl)c(OCC(=O)Nc2ccccc2N2CCCCC2)c1,.,.,.,.,25,.,.
CCCN(CC(=O)Nc1ccc(F)c(F)c1F)CC(=O)Nc1c(Cl)cccc1Cl,0,59*,-3,5,15,-3,38*
CCOC(=O)c1ccc(NC(=O)Cn2ncc(Cl)c(Cl)c2=O)cc1,56*,35*,96*,63*,-2,-1,32*
Clc1cccc(Cl)c1/C=N/Nc1c(Cl)cncc1Cl,79*,58*,.,61*,-30,9,54*
COc1cccc(-c2nc(NCc3ccccc3)c3ccccc3n2)c1O,.,6,.,.,36,-8,.
COC1=C(Nc2ccc(O)cc2)C(=O)c2ccccc2C1=O,-2,-2,-3,9,-110,-8,.
O=C(Nc1ccc2nc3n(c(=O)c2c1)CCCCC3)c1cc([N+](=O)[O-])ccc1F,.,62*,.,.,-42,10,16
COc1ccc(-n2c(SCCNCCO)nc3sc4c(c3c2=O)CCCC4)cc1,.,2,.,.,-8,-8,.
